From PubChem BioAssay (NCI)
The panel holds about 79,000 compounds, 15% with a hit somewhere; the sample as a whole holds those more often. Activity calls are given as the source filed them. Cut-off read from the data, not from the text of the source: active = growth inhibition above about 70%; inactive = the rest.

How the values were obtained:
[1] = NCI Yeast Anticancer Drug Screen. Data for the rad50 strain (AID 155);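 note: 0% = growth of vehicle-only cultures of the same strain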; conditions: S. cerevisiae rad50 strain growth inhibition; at 50.0 µM; hits give high values
Method in brief: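 Readout: growth inhibition relative to vehicle-treated cultures. Compound exposure was carried out in a genetically defined yeast strain deficient in DNA damage repair.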

[2] = NCI Yeast Anticancer Drug Screen. Data for the mec2-1 strain (AID 157); conditions: S. cerevisiae mec2-1 strain, at 50.0 µM, hits give high values
Method in brief: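 Yeast mec2-1 mutant treated with compound. Readout: growth inhibition vs vehicle controls.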

[3] = NCI Yeast Anticancer Drug Screen. Data for the sgs1 mgt1 strain (AID 161);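 note: 0% = growth of cultures given vehicle only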; conditions: S. cerevisiae sgs1 mgt1 strain, at 50.0 µM, hits give high values
Method in brief: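 Test agents were incubated with a DNA-repair-mutant yeast strain. Growth was then read and compared against vehicle-treated controls.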

[4] = NCI Yeast Anticancer Drug Screen. Data for the cln2 rad14 strain (AID 165);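 note: 0% = growth equal to vehicle treated cultures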; conditions: S. cerevisiae cln2 rad14 strain, at 50.0 µM, hits give high values
Method in brief: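 cln2 rad14 yeast strain; compound exposure; growth inhibition read vs vehicle controls.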

[5] = NCI Yeast Anticancer Drug Screen. Data for the bub3 strain (AID 167); conditions: S. cerevisiae bub3 mutant strain, at 50.0 µM, hits give high values
Method in brief: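 Readout: yeast growth inhibition, expressed relative to vehicle-only wells. The test organism is a mutant strain from a panel with lesions in DNA repair or checkpoint genes.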

[6] = NCI Yeast Anticancer Drug Screen. Data for the mlh1 rad18 strain (AID 175); conditions: S. cerevisiae mlh1 rad18 strain growth inhibition; at 50.0 µM; hits give high values
Method in brief: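 Yeast w/ defined DNA-repair lesions; compound exposure; growth vs vehicle controls → % inhibition.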

Measured: growth inhibition

O=C(O)CC1CCCc2ccccc2C1CC(=O)O (configuration not stated)
inactive: [1] 5.25% | [2] -4.3% | [3] 10.4% | [4] 8.8% | [5] 6.85% | [6] 7.4%

COc1ccc2c(=O)c(O)c(-c3ccc(OC)c(OC)c3)oc2c1
inactive: [1] 12.7% | [2] 5.35% | [3] -18.6% | [4] -9.1% | [5] -1.25% | [6] 18.4%

CC(=O)C1SCC[S+]1C (configuration not stated)
inactive: [1] -19.8% | [2] -7.6% | [3] -10.6% | [4] 13.4% | [5] -9.2% | [6] -10.8%

O=C(N/N=C/C=C/c1ccccc1)c1ccccc1O
inactive: [1] -1.8% | [2] 43% | [3] 56.2% | [4] -31.7% | [5] 43.4% | [6] 29.6%

Cc1ccccc1N(C)S(=O)(=O)c1ccccc1[N+](=O)[O-]
inactive: [1] -12% | [2] -41.5% | [3] 8.45% | [4] -5.6% | [5] 20.2% | [6] -10.2%

c1ccc2c(c1)Cc1c(-c3ccncc3)n[nH]c1-2
inactive: [1] 48.8% | [2] 33% | [3] 41.6% | [4] 10.3% | [5] 19.3% | [6] 60.1%

Cc1cc(C)cc(OCCC(=O)O)c1
inactive: [1] -1.4% | [2] -16.6% | [3] -10.4% | [4] 21.7% | [5] 2.95% | [6] 7.1%

O=S(=O)(NC1c2ccccc2Oc2ccccc21)c1ccc2ccccc2c1
inactive: [1] 28.4% | [2] 11.1% | [3] 16.6% | [4] 19.1% | [5] 9.65% | [6] 39.7%

c1ccc(C(=C2C(=C(c3ccccc3)c3ccccc3)c3nc4ccccc4nc32)c2ccccc2)cc1
inactive: [1] 26.8% | [2] 8.8% | [3] 7% | [4] 16.9% | [5] -1.05% | [6] 8.1%

N#C/C(=C/n1c(=S)sc2ccccc21)c1nc2ccccc2s1
inactive: [1] 11.8% | [2] 14.7% | [3] 49.6% | [4] 24.9% | [5] 23.4% | [6] 30.8%

NC(N)=NS(=O)(=O)c1ccc(Nc2c3ccccc3nc3c(C(=O)NNCCO)cccc23)cc1
inactive: [1] -10.1% | [2] -2.85% | [3] 25.6% | [4] -7.7% | [5] 15.9% | [6] -1.65%

CC1(C)OC[C@@H](N)[C@@H](O)CO1
inactive: [1] -9.35% | [2] 12.6% | [3] 0.05% | [4] -31.9% | [5] 0.55% | [6] 1.95%

Cc1cc(Br)c(O)c(-c2cscn2)c1
inactive: [1] -17.6% | [2] -34.8% | [3] 11.8% | [4] 28.9% | [5] 16.8% | [6] 3%

CC1=C(C(=O)Nc2cccc3c2C(=O)NC3=O)CC(C(=O)Nc2cccc3c2C(=O)NC3=O)=C(C)N1
inactive: [1] -51% | [2] -18.6% | [3] -6.15% | [4] -25.8% | [5] -10.9% | [6] -25.8%

CC/C(Cl)=N\OC(=O)Nc1ccccc1OC(F)(F)F
active: [3] 87.2%
inactive: [1] -24.1% | [2] -15.4% | [4] -13.6% | [5] 18.6% | [6] -89.6%

CCCCCCCC/C=C/CCCCCCCC(=O)O
inactive: [1] -25% | [2] -37.2% | [3] -20.6% | [4] -16.8% | [5] -16.2% | [6] -50.9%

Nc1ccc(F)cc1C(F)(F)F
inactive: [1] 6.65% | [2] -45% | [3] -4.55% | [4] -7.75% | [5] -8.05% | [6] 23%

COC1C=C(Br)C(=O)C(C)O1 (configuration not stated)
inactive: [1] 5.7% | [2] 1.3% | [3] -25.6% | [4] -2.3% | [5] 21.2% | [6] -1.8%

O=C(COc1cccc(Cl)c1)Nc1ccc(Cl)cc1
inactive: [1] -0.5% | [2] -26.7% | [3] -18.9% | [4] -13.8% | [5] 17.4% | [6] 4.3%

Cc1cc(C(C)(C)CC(=O)O)cc(C)c1C
inactive: [1] 60.6% | [2] 37.4% | [3] 27.6% | [4] 43.6% | [5] 54% | [6] 56.3%

CCN(CC)CCOC(=O)c1ccc(N)c2ccccc12
inactive: [1] -3.8% | [2] 12.2% | [3] -14.3% | [4] -22.4% | [5] 5.5% | [6] 6.85%

S=C1CNC(=S)CN1
inactive: [1] -4.15% | [2] -21.9% | [3] 0.7% | [4] 8.75% | [5] 10.8% | [6] -22.9%

COc1ccc(C[N+](C)(C)N)cc1OC
inactive: [1] -13.8% | [2] -18.2% | [3] -21.9% | [4] -9.7% | [5] -40.5% | [6] -34.1%

CC(=O)c1cccc(NC(=O)OCC2CC3C=CC2C3)c1 (configuration not stated)
inactive: [1] 25.4% | [2] 27.1% | [3] 45.9% | [4] 4% | [5] 52.8% | [6] 52.3%

COc1ccc(C(O)Cc2ccccc2)cc1 (configuration not stated)
inactive: [1] -4.9% | [2] -19.4% | [3] 5.6% | [4] -16.9% | [5] -18.4% | [6] -6.4%

Nc1ccc(S(=O)(=O)c2ccc(Nc3ccnc4cc(Cl)ccc34)cc2)cc1
inactive: [1] 23.1% | [2] 13.6% | [3] 5.05% | [4] 7.55% | [5] 1.6% | [6] 12.8%

CCn1cc(C(=O)C(=O)N(C)C)c2ccccc21
inactive: [1] 13.2% | [2] -7.75% | [3] -2.5% | [4] -3.35% | [5] 17.2% | [6] 1.95%

CS(=O)(=O)OCC(Cc1ccccc1)N1C(=O)c2ccccc2C1=O (configuration not stated)
inactive: [1] 1.3% | [2] 4.05% | [3] 17.9% | [4] 12.2% | [5] 26.9% | [6] 34.1%

COc1ccc(OC)c(NC(=O)C(=O)C(C(=O)c2ccccc2F)C2OC(=O)c3ccccc32)c1 (configuration not stated)
inactive: [1] -15.6% | [2] -20.2% | [3] -27.9% | [4] -15.8% | [5] -60.2% | [6] -41.2%

CN(C=C(C#N)C#N)c1ccccc1
inactive: [1] 8.7% | [2] -4.65% | [3] -0.1% | [4] -3.95% | [5] 9.05% | [6] 16.4%

[O-][n+]1cccc(CO)c1
inactive: [1] -17.9% | [2] -47.9% | [3] -25.1% | [4] 6.05% | [5] -15% | [6] -4.35%

O=Cc1ccc(OCCCOc2ccc([N+](=O)[O-])cc2)cc1
inactive: [1] -5.1% | [2] 1.6% | [3] 11.3% | [4] -12.1% | [5] 33.1% | [6] 42%

Ic1ccccc1
inactive: [1] -0.9% | [2] 7.25% | [3] -41.4% | [4] -9.35% | [5] -45.8% | [6] -65.7%

NC(N)=Nc1cccc2c1CC=CC2
inactive: [1] 0.2% | [2] -3.45% | [3] -5.3% | [4] -5.7% | [5] 2% | [6] -0.2%

COc1ccc(N)c(OC)c1
inactive: [1] -30.6% | [2] -37% | [3] -90% | [4] 12.9% | [5] -39.6% | [6] -34%

CSc1ccc(/C=C/c2ccnc3ccccc23)cc1
inactive: [1] 11.8% | [2] 14.8% | [3] 20.7% | [4] -12.3% | [5] 4.7% | [6] 7.95%

COc1ccc(-n2c(C)c(COC(C)=O)c(COC(C)=O)c2C)cc1
inactive: [1] -5.4% | [2] -18.2% | [3] -0.55% | [4] -2.8% | [5] -7.55% | [6] -55.2%
